# Assay results published in ChEMBL document CHEMBL1961873, “Compounds: GSK PKIS; Assays: Nanosyn kinase panel” (2012).
# Legend:
# [1] = target: T1, Serine/threonine-protein kinase Nek9 (Homo sapiens) (UniProt Q8TD19); settings: at 1 µM;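 note: each value is a mean percent inhibition of NEK9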
# T1 sequence (whole entry): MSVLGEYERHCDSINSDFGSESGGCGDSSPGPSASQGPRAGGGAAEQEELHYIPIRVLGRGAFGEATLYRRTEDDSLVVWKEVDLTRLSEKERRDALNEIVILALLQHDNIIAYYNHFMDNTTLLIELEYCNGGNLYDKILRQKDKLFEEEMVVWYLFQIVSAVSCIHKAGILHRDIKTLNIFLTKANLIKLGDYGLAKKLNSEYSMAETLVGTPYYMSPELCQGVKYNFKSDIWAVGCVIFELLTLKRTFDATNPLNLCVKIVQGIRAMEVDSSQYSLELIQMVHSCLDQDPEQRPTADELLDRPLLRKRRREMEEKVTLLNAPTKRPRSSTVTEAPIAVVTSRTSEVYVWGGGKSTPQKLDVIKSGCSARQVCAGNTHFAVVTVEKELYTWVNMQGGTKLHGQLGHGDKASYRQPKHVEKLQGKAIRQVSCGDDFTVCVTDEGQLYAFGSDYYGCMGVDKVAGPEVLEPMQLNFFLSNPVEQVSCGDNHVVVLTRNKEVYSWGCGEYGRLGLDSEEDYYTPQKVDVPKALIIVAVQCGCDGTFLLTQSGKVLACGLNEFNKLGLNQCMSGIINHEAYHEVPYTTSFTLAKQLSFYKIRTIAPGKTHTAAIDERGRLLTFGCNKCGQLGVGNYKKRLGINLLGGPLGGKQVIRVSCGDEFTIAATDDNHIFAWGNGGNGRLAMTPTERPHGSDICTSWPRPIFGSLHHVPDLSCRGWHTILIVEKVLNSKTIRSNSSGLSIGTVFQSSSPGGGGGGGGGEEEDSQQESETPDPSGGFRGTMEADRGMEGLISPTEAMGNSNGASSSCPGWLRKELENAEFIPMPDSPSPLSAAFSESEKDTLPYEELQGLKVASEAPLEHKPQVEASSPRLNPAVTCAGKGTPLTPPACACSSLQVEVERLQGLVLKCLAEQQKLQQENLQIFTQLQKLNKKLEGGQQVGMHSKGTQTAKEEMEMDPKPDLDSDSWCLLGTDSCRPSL
# [2] = target: Serine/threonine-protein kinase PLK1 (Homo sapiens) (UniProt P53350); settings: at 0.1 µM
# Sequence of Serine/threonine-protein kinase PLK1 (Homo sapiens) (P53350 whole entry): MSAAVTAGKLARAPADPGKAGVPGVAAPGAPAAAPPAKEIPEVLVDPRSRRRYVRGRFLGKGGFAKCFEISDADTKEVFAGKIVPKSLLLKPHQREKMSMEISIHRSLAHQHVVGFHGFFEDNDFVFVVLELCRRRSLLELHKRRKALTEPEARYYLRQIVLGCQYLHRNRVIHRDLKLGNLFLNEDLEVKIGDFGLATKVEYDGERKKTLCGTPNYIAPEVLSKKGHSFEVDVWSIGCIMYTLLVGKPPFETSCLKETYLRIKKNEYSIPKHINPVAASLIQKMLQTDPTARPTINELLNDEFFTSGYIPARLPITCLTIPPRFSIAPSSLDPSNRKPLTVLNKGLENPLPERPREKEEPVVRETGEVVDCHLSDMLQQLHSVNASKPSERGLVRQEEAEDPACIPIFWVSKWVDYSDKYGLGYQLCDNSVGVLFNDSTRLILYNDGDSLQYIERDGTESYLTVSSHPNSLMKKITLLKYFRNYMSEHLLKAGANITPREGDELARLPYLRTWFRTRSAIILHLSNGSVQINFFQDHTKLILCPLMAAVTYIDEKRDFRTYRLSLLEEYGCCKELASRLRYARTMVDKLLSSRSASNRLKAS
# [3] = target: Serine/threonine-protein kinase PLK1 (Homo sapiens) (UniProt P53350); settings: at 1 µM
# [4] = target: T2, Dual specificity protein kinase TTK (Homo sapiens) (UniProt P33981); settings: at 0.1 µM
# T2 sequence (whole entry): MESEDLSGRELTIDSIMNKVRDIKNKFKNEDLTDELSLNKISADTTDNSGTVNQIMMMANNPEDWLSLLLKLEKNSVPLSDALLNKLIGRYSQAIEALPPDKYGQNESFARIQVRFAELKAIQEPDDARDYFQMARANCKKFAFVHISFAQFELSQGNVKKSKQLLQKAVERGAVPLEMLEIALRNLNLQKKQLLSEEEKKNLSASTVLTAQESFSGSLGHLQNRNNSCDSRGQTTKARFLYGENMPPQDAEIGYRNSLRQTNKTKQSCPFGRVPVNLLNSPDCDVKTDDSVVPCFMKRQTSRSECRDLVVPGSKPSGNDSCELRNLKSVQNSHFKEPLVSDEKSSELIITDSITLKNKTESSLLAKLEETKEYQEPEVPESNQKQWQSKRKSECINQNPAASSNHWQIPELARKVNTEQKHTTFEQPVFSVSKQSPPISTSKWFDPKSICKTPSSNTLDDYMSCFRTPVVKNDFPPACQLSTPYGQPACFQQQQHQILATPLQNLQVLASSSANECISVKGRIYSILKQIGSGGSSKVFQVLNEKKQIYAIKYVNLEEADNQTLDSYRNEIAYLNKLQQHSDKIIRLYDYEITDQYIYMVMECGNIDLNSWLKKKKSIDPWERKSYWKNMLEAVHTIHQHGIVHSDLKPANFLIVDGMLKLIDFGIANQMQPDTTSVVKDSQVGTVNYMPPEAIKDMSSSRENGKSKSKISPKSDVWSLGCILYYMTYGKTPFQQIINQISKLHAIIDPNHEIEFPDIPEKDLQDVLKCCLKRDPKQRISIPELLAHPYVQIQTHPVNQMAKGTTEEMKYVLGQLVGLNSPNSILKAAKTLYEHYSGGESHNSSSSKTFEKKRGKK
# [5] = tested on: T3, Receptor-type tyrosine-protein kinase FLT3 (Homo sapiens), P36888 [D835Y]; settings: at 1 µM
# T3 sequence (whole entry): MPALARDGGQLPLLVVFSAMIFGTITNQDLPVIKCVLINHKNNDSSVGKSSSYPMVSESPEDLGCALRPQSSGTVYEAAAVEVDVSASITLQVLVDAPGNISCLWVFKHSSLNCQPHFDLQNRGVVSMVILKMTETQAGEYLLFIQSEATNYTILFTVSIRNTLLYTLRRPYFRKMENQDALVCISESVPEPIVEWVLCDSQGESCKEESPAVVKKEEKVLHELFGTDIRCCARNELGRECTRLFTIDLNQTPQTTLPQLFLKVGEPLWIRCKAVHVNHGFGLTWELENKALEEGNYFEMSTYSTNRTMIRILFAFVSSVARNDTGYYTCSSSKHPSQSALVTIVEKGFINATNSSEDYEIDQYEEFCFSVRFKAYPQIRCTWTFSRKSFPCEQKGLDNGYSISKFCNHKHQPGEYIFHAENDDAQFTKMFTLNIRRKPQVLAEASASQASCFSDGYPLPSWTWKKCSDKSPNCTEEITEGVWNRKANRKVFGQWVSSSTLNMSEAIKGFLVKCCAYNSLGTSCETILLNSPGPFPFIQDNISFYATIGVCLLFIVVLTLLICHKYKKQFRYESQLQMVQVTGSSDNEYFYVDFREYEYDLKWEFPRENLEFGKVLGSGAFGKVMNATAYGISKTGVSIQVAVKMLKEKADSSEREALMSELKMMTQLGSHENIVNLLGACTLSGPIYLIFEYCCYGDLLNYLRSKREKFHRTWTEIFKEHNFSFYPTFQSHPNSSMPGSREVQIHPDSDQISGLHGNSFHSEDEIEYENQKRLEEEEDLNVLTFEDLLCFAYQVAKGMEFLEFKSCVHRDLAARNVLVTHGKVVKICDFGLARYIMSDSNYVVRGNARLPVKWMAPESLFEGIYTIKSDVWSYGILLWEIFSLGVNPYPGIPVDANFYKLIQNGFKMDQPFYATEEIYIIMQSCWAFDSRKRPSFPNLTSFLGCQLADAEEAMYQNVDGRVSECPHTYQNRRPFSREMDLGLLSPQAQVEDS
# [6] = target: Vascular endothelial growth factor receptor 3 (Homo sapiens) (UniProt P35916); settings: at 0.1 µM
# Sequence of Vascular endothelial growth factor receptor 3 (Homo sapiens) (P35916 whole entry): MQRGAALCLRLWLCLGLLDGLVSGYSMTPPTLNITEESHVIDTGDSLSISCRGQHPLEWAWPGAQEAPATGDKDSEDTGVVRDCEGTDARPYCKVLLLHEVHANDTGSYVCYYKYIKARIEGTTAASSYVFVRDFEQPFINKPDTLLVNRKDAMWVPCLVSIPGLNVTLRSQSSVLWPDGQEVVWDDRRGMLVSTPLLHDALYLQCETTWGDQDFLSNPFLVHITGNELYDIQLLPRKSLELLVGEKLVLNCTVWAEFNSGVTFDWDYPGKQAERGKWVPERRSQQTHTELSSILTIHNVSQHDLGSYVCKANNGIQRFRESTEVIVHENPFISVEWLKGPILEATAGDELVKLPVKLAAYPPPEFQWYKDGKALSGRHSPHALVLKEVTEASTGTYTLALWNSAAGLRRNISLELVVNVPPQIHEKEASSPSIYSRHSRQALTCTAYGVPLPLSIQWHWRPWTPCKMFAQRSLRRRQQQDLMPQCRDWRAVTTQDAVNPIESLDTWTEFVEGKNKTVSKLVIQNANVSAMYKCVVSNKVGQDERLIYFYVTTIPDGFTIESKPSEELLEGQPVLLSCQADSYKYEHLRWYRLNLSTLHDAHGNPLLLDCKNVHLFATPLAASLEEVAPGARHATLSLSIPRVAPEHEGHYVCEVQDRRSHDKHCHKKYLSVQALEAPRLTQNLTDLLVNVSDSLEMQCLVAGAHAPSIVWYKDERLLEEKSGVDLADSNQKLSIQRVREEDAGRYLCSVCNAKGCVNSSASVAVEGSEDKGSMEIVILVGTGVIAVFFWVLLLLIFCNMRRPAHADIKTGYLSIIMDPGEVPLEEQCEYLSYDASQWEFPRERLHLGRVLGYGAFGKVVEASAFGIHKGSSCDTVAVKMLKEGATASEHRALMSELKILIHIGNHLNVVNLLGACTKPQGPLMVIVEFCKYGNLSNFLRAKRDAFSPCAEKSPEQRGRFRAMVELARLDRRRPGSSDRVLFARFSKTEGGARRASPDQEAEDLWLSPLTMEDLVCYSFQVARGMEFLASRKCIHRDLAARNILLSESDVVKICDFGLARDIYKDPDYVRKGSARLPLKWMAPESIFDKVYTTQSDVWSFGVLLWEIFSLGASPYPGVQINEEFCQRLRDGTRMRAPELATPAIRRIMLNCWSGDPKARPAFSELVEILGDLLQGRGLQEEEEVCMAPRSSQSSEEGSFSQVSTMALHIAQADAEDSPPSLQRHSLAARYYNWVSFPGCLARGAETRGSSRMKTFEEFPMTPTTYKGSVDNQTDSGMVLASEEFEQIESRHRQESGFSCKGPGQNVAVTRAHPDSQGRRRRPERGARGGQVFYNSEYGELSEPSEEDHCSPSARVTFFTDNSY
# [7] = target: Vascular endothelial growth factor receptor 3 (Homo sapiens) (UniProt P35916); settings: at 1 µM
# [8] = target: Macrophage colony-stimulating factor 1 receptor (Homo sapiens) (UniProt P07333); settings: at 0.1 µM
# Sequence of Macrophage colony-stimulating factor 1 receptor (Homo sapiens) (P07333 whole entry): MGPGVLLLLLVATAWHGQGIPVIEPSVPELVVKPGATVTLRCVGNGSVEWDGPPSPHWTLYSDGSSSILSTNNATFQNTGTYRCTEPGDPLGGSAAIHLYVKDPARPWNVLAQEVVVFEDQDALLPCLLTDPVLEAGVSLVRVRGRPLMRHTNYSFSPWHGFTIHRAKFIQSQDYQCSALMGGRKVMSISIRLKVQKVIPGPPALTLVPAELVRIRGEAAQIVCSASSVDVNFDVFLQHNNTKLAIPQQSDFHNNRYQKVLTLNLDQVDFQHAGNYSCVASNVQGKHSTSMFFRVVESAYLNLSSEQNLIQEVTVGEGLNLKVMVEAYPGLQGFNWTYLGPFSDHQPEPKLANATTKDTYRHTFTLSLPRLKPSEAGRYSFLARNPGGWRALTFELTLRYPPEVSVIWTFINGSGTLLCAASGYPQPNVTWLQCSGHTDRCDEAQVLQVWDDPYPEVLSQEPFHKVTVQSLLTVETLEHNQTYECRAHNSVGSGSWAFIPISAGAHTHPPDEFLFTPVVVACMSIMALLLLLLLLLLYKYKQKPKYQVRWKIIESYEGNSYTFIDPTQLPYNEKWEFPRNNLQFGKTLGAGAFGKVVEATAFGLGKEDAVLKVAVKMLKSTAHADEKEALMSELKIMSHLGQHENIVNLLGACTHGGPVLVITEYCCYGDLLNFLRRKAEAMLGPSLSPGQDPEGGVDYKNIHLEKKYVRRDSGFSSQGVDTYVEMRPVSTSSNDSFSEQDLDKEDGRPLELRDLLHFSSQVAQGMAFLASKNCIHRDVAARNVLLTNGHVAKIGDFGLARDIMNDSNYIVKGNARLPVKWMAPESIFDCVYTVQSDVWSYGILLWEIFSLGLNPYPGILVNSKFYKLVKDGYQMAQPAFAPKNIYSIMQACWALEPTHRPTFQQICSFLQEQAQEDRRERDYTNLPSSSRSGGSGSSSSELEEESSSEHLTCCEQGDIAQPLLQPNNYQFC
# [9] = target: Macrophage colony-stimulating factor 1 receptor (Homo sapiens) (UniProt P07333); settings: at 1 µM
# [10] = target: Tyrosine-protein kinase Fyn (Homo sapiens) (UniProt P06241); settings: at 0.1 µM
# Sequence of Tyrosine-protein kinase Fyn (Homo sapiens) (P06241 2-537 limits assumed): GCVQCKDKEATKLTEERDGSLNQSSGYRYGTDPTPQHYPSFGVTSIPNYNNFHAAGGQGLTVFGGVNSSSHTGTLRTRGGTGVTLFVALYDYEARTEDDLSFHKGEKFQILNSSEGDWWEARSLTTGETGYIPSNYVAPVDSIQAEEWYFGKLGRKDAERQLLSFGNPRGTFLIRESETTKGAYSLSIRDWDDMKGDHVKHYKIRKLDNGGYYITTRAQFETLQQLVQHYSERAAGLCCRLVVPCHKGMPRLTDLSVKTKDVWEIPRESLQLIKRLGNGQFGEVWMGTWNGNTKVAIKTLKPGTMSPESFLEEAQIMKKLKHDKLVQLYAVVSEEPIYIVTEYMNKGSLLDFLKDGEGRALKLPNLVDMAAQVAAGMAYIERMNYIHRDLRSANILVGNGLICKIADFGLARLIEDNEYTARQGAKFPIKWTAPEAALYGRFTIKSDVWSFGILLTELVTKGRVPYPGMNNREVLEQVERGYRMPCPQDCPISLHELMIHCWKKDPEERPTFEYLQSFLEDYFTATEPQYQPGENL
Compound,inhibition [1] [%],inhibition [2] [%],inhibition [3] [%],inhibition [4] [%],inhibition [5] [%],inhibition [6] [%],inhibition [7] [%],inhibition [8] [%],inhibition [9] [%],inhibition [10] [%]
Nc1nc(-c2ccccn2)c(-c2ccc3ncccc3n2)s1,6.84,2.47,2.12,4.02,8.59,1.06,2.46,2.04,4.58,-1.79
COc1ccccc1Nc1ncc(-c2ccccc2)o1,5.41,4.91,4.18,10.2,25.5,3.38,9.85,12,53.5,4.02
Cc1nn(C)c2cc(N(C)c3ccnc(Nc4cccc(S(N)(=O)=O)c4)n3)ccc12,13.1,2.85,3.39,13,11.9,15.6,62.9,75.5,93.9,4.56
CCn1c(-c2nonc2N)nc2ccncc21,5.33,1.68,2.44,3.2,0.13,2.12,2.74,0.3,0,2.62
NCc1ccc(-c2nc(-c3ccc(Cl)c(O)c3)c(-c3ccncc3)[nH]2)cc1,-0.05,4.25,2.1,2.08,1.57,19.7,69,0.23,5.68,5.91
CC1=C(C(=O)Nc2ccc3[nH]ncc3c2)C(c2ccc3ccccc3c2)CC(=O)N1 (stereo not given),2.05,2.98,1.98,5.26,1.5,1.27,3.27,7.17,2.62,2
CCCN1CCC(Oc2cc(Nc3nc(Nc4cccc(F)c4C(N)=O)c4cc[nH]c4n3)c(OC)cc2Cl)CC1,-2.13,8.91,47.5,3.35,-3.06,12.3,14.6,-0.53,3.9,1.38
CCn1c(-c2nonc2N)nc2cncc(C(=O)N3CC[C@H](N)C3)c21,19.1,4.34,8.01,16,-5.46,5.85,7.41,1.27,3.01,3.5
CS(=O)(=O)CCNCc1ccc(-c2ccc3ncnc(Nc4ccc(OCc5ccccc5)c(Cl)c4)c3c2)o1,4.02,2.44,2.99,4.06,-0.19,3.02,2.54,-2.83,10,2.44
CS(=O)(=O)CCNCc1nc(-c2ccc3ncnc(Nc4ccc(F)c(Cl)c4)c3c2)cs1,-7.92,1.65,1.15,1.71,5.8,3.61,6.4,1.81,3.54,-1.21
CCc1cccc(NC(=O)Nc2ccc(Oc3ccc4nc(NC(=O)OC)[nH]c4c3)cc2)c1,3.95,2.03,1.1,6.8,6.29,7.64,16.3,44.8,54.6,-2.29
CCn1c(-c2nonc2N)nc2cnc(Oc3cccc(NC(=O)c4ccc(OCCN5CCOCC5)cc4)c3)cc21,17,4.54,2.83,10.3,-0.53,-0.39,0.92,1.4,2.86,1.07
COc1cc(C=NNc2ncnc3c2cnn3-c2ccccc2)ccc1O,1.08,2.41,3.03,3.02,56.8,5.09,24.4,7.04,26.8,11
COc1ccc2cc(-c3c(-c4ccncc4)nc(-c4ccc([S+](C)[O-])cc4)n3C)ccc2c1 (stereo not given),0.29,1.98,4.45,4.12,5.59,1.55,0.4,-0.21,-0.69,3.05
O=C1NC(=O)C(c2ccc(Cl)cc2)=C1Nc1ccc(Cl)c(C(=O)O)c1,-2.24,-1.32,-2.04,-4.32,2.75,1.23,6.6,0.6,2.16,2.16
NC(=O)c1ccc(-c2nc(-c3ccccn3)c(-c3ccc4c(c3)OCO4)[nH]2)cc1,6.43,5.18,2.1,6.47,1.63,0.44,-0.31,1.36,2.49,1.15
CS(=O)(=O)Nc1ccc(N/C=C2\C(=O)Nc3ccccc32)cc1,9.7,-2.87,-1.15,-2.98,59.1,4.02,30.6,7.03,41.7,0.12
[O-][S+]1CCN(Cc2ccc(-c3ccc4ncnc(Nc5ccc(OCc6ccccc6)c(F)c5)c4c3)o2)CC1,4.38,2.17,1.22,5.89,1.92,-0.55,0.47,0.26,3.3,0.67
CC(=O)Nc1cccc(C#Cc2cncnc2Nc2ccc(OCc3cccc(F)c3)c(Cl)c2)n1,2.5,-3.77,-3.29,-1.68,2.36,-1.2,-2.96,0.5,-0.39,1.08
